Values joined by “and” are separate entries in the source; they are usually repeats but may differ in a detail not shown here. Equal entries are not always repeated. Results filed as inconclusive are left out. Values without a mark were called inactive. Active and inactive are the calls of the source. The call rests on the fitted dose curve; in most records, active means well fitted curve in the direction sought with a large enough effect; inconclusive means small, poorly fitted or top-dose-only effect, or another doubt; inactive means no such curve, though single readings can be large; an effect the other way counts as inactive or inconclusive.

The results in this text go back to PubChem BioAssay (NCATS).

Experiment [1] can be described thus: qHTS Assay for Identifying Gametocytocidal Compounds (AID 743244).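 Further: on the % scale 0 is the no-effect control and ±100 the full control effect; actives lower the fluorescent signal which means gametocytes are killed.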 The conditions noted are these: P. falciparum 3D7 stage III-V gametocytes, alamarBlue, 72 h; max response: hits give low values. Summed up:
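3D7 gametocytes, stages III–V, 20,000/well; cpd 72 h, 37 °C/5% CO2; + alamarBlue 24 h; fluor. Ex 525/Em 598.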
On the technique in general: In qHTS, concentration-response curves come from the screen itself.

The nature of experiment [2]: qHTS assay for measurement of the activity of small molecule inhibitors on Zika virus induced Caspase-3 activity in human iPSC derived neural progenitor cells (hNPCs) (AID 1224857). Further: % of control where 0% means no effect; nearly all actives have a fitted effect of over 65% in size. Summed up: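 Cells were plated at 350 per well and grown 16 to 20 hours. Compound pretreatment lasted one hour, after which ZIKV (2 FFU/cell) was added for 6 hours. Percent inhibition was normalized between uninfected and infected controls.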

`CNCCc1ccccn1`: the max response in experiment [1] was -0.406%. The Potency entry in experiment [2] was “inactive”.
As for `O=C(O)C1(C(=O)O)CCC1.[NH2-].[NH2-].[Pt+2]`, the max response in experiment [1] is -10.4%. In addition, the Potency result in experiment [2] is “inactive”.
In the case of `CN(C)CCC[C@@]1(c2ccc(F)cc2)OCc2cc(C#N)ccc21`, in experiment [1], the max response is -8.84%. In addition, the Potency result in experiment [2] was “inactive”.
For `O=[N+]([O-])c1cccc(S(=O)(=O)NCCNS(=O)(=O)c2cccc([N+](=O)[O-])c2)c1`, in that order: 1.36% and “inactive”.
Turning to `N/C(=N\N=C\c1ccc(Cl)cc1)N/N=C/c1ccc(Cl)cc1`, the max response in experiment [1] was 0.563%. Also, in experiment [2], the Potency entry is “inactive”.
With `N=C(N)N1CCc2ccccc2C1`, the max response in experiment [1] was 4.79%. The activity change, negative = inhibition in experiment [2] was -12.7% [at 4.53 µM].
`CN1CCN(C2=Nc3ccccc3Sc3ccc(Cl)cc32)CC1`: in experiment [1], the max response was -0.118%. In experiment [2], the Potency result is “inactive”.
On to `C[C@@]12C(=O)OC(=O)[C@]1(C)C1CCC2O1`, for which the max response in experiment [1] is -5.31%. The Potency entry in experiment [2] was “inactive”.
For `O=C1C(O)=C(O)C(=O)C(O)=C1O`, in that order: -3.08% and “inactive”.
Regarding `COC(=O)C(c1ccccc1Cl)N1CCc2sccc2C1` (stereo not drawn), in experiment [1], the max response is 14.8%. Further, in experiment [2], the Potency entry was “inactive”.
As for `CCC(C(=O)OCCOCCN(CC)CC)c1ccccc1` (stereo not drawn), in experiment [1], the max response was 6.25%. Moreover, the Potency entry in experiment [2] is “inactive”.
In the case of `CCCc1ncc(C[n+]2ccccc2C)c(N)n1`, the max response in experiment [1] was 8.25%. Besides, in experiment [2], the Potency result is “inactive”.
On the same counts, the results for `C[C@@H](O)[C@H]1C(=O)N2C(C(=O)O)=C(S[C@@H]3CN[C@H](CNS(N)(=O)=O)C3)[C@H](C)[C@H]12` are 13.8% and “inactive”.
With `CN(Cc1ccc(C(C)(C)C)cc1)Cc1cccc2ccccc12`, the max response in experiment [1] is 18.1% and -10.3%. The Potency entry in experiment [2] is “inactive”.
